Screening results as filed in PubChem BioAssay.
The list is not random: actives were taken first. Their share in the collection is about 19%.
KB-V1 MDR tox: kills drug-selected multidrug resistant KB-V1 cells | KB-V1 MDR cells viability, CellTiter-Glo, 72 h | Potency, µM (titrated, usually from 46.1 µM), most hits filed as cytotoxic | hit rate 3.4% among 400,000 | AID 1347076; also: nearly all actives have a fitted effect of over 60% in size
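Compound-treated KB-V1 multidrug-resistant cells, 72 h, 37 degrees C; viability by CellTiter-Glo. Fitted qHTS curves give the values.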
HT1080-NT tox: kills 2HG-producing HT-1080-NT fibrosarcoma cells; HT-1080-NT fibrosarcoma viability, CellTiter-Glo ATP luminescence, 48 h; Potency, µM (doses to about 46.1 µM), inactives show at the top dose activity, negative = less viability, actives largely listed as cytotoxic; hit rate 1.6% among 360,000; AID 686970;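 also: NT is the 2HG producing partner of a matched IDH1 knockdown line; 0% = DMSO-treated cells and -100% = media-only wells without cells; nearly all actives have a fitted effect of over 55% in size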
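A 48-hour cytotoxicity screen used HT-1080-NT cells plated 2 hours before compound delivery. ATP-based CellTiter-Glo luminescence measured viability, normalized to DMSO and no-cell controls.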
HT1080 IDH1KD tx: kills HT-1080 cells with IDH1 knockdown. AID 686971. Potency, µM (top dose mostly 46.1 µM), without a hit: at the highest dose activity, negative = toxicity, usual class: cytotoxic. HT-1080 IDH1 knockdown viability, ATP luminescence, 48 h. hit rate 2% among 360,000;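 also: 0% = DMSO wells and -100% = cell-free medium wells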
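IDH1KD HT-1080 cells, 750/well, RPMI + 5% FBS; compound pinned after 2 h settling; 48 h, 37 °C; CellTiter-Glo luminescence; % activity normalised to DMSO and no-cell wells; curves fitted, classed by r2 and efficacy.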
TDP1 cell noCPT: qHTS for Inhibitors of human tyrosyl-DNA phosphodiesterase 1 (TDP1): qHTS in cells in absence of CPT; DT40 Tdp1-/- hTDP1 cells, no CPT, ATP luminescence, 48 h; Potency, µM (doses to about 46.2 µM), for inactives: top-dose activity change, negative = growth inhibition, most hits filed as inhibitors; hit rate 15% among 420,000; AID 686978, 2013; also: nearly all actives have a fitted effect of over 55% in size
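Cells were dispensed at 400 per well, compounds added by pin tool, plates incubated ≥48 hr at 37 °C, then CellTiter-Glo added for 30 min at room temperature before luminescence reading. Line: DT40 Tdp1-/- complemented with hTDP1; camptothecin omitted.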
TDP1 cell CPT: growth inhibition of DT40 Tdp1-/-;hTDP1 cells with camptothecin (screen for TDP1 inhibitors); Potency, µM (titrated, usually from 46.2 µM), for the others: at the highest dose activity change, negative = growth inhibition, hits mostly inhibitors; chicken DT40 Tdp1-/-;hTDP1 cells + 20 nM CPT, ATP luminescence, 48 h; AID 686979; hit rate 12% among 420,000; also: nearly all actives have a fitted effect of over 55% in size
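Chicken DT40 Tdp1-/- cells stably complemented with human TDP1 were seeded at 400 cells/well in medium containing 20 nM camptothecin, exposed to pin-transferred compounds, and grown at 37 °C for at least 48 hr. Viability was read as ATP luminescence.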
KB-3-1 tox: kills parental KB-3-1 adenocarcinoma cells. KB-3-1 viability, CellTiter-Glo ATP luminescence, 72 h. hit rate 1.4% among 400,000. AID 1347075. Potency, µM (titrated, usually from 46.1 µM), usual class: cytotoxic; also: nearly all actives have a fitted effect of over 60% in size
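Multi-concentration cytotoxicity screen in KB-3-1 cells grown in DMEM lacking phenol red with 10% FBS. After 72 h at 37 °C with compound, ATP-dependent luminescence was recorded.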
An asterisk follows results filed as active; ! = a repeat was not active; [ ] = another dose, or the depositor's remark. Calls follow the shape of the dose curve; as a rule, active = well fitted curve in the direction sought with a large enough effect; inconclusive = small, poorly fitted or top-dose-only effect, or another doubt; inactive = no such curve, though single readings can be large; an effect the other way counts as inactive or inconclusive. Unless noted, % is scaled to controls: 0 for no effect and ±100 for the full control effect; potency is read from the fitted curve at half-maximal effect.

How did COc1cccc(NC(=O)C2CCN(S(=O)(=O)c3ccc(N4CCCC4=O)cc3)CC2)c1 do in these assays?
KB-V1 MDR tox: inactive; HT1080-NT tox: 0%; HT1080 IDH1KD tx: -14%; TDP1 cell noCPT: inconclusive; TDP1 cell CPT: 15µM*; KB-3-1 tox: inconclusive

How did COc1ccccc1CNc1nc(Oc2cccc(F)c2)c2sccc2n1 do in these assays?
KB-V1 MDR tox: inactive; HT1080-NT tox: inconclusive; HT1080 IDH1KD tx: inconclusive; TDP1 cell noCPT: inconclusive; TDP1 cell CPT: inconclusive; KB-3-1 tox: inactive

How did COc1ccc(C2C=C(c3ccc(Cl)cc3)Nc3nc(NC(=O)CCC(=O)O)nn32)cc1 (configuration not stated) do in these assays?
KB-V1 MDR tox: inactive; TDP1 cell noCPT: -25%; TDP1 cell CPT: 6%; KB-3-1 tox: inactive

How did COc1cc(C(=O)NCC(c2ccco2)N2CCc3ccccc3C2)cc(OC)c1OC (configuration not stated) do in these assays?
KB-V1 MDR tox: inconclusive; HT1080-NT tox: 3%; HT1080 IDH1KD tx: 1%; TDP1 cell noCPT: inconclusive; TDP1 cell CPT: inconclusive; KB-3-1 tox: inactive

How did CC(C)Cn1c(SCC(=O)O)nnc1-c1cccc(S(=O)(=O)N2CCOCC2)c1 do in these assays?
KB-V1 MDR tox: inconclusive; HT1080-NT tox: 0%; HT1080 IDH1KD tx: -1%; TDP1 cell noCPT: 22%; TDP1 cell CPT: -14%; KB-3-1 tox: inactive

What do the screens show for `CC(C)=CCC/C(C)=C/CC/C(C)=C/CC/C=C(\C)CC/C=C(\C)CCC=C(C)C`?
TDP1 cell noCPT: -25%; TDP1 cell CPT: -3%

How did CCOc1cc(/C=C2\COc3ccccc3C2=O)cc(Br)c1OCC(=O)N(C)C do in these assays?
KB-V1 MDR tox: inconclusive; HT1080-NT tox: 18µM*; HT1080 IDH1KD tx: 13µM*; TDP1 cell noCPT: 4.6µM*; TDP1 cell CPT: 3.7µM*; KB-3-1 tox: inconclusive

Results for CCCCn1c(N)c(N(CC(C)C)C(=O)CCNC(=O)c2ccc(Cl)cc2)c(=O)[nH]c1=O ?
KB-V1 MDR tox: inactive; HT1080-NT tox: 0%; HT1080 IDH1KD tx: 0%; TDP1 cell noCPT: 5%; TDP1 cell CPT: 3%; KB-3-1 tox: inactive

Results for O=C(Nc1nc2n(n1)C(c1ccc(F)cc1)C=C(c1ccccc1)N2)c1ccc(Cl)cc1 (configuration not stated) ?
KB-V1 MDR tox: inactive; TDP1 cell noCPT: 18µM*; TDP1 cell CPT: inconclusive; KB-3-1 tox: inactive

How did Cc1ccc(NC(=O)C2CCCN(c3ncnc4c3nc3n4CCCCC3)C2)nc1 (configuration not stated) do in these assays?
KB-V1 MDR tox: inactive; HT1080-NT tox: 1%; HT1080 IDH1KD tx: -14%; TDP1 cell noCPT: 8.2µM*; TDP1 cell CPT: 13µM*; KB-3-1 tox: inactive

Results for CCOc1cc(NC(=O)c2ccccc2C)c(OCC)cc1NC(=O)C1=Cc2ccccc2OC1 ?
KB-V1 MDR tox: inactive; HT1080-NT tox: -4%; HT1080 IDH1KD tx: 9%; TDP1 cell noCPT: 5.8µM*; TDP1 cell CPT: 7.3µM*; KB-3-1 tox: inactive

How did CCN1CCN(c2oc(-c3ccccc3)nc2S(=O)(=O)c2ccc(C)cc2)CC1 do in these assays?
KB-V1 MDR tox: inconclusive; HT1080-NT tox: -2%; HT1080 IDH1KD tx: 14%; TDP1 cell noCPT: inconclusive; TDP1 cell CPT: inconclusive; KB-3-1 tox: inactive

How did CCc1ccc(C(=O)COC(=O)C(Cc2ccccc2)NC(=O)C2CCC(C)CC2)cc1 (configuration not stated) do in these assays?
KB-V1 MDR tox: inactive; HT1080-NT tox: -12%; HT1080 IDH1KD tx: -2%; TDP1 cell noCPT: -23%; TDP1 cell CPT: 1%; KB-3-1 tox: inactive

Results for Cc1noc(C)c1Cn1c(C)c(C(=O)NCc2ccc3c(c2)OCCO3)sc1=O ?
KB-V1 MDR tox: inconclusive; HT1080-NT tox: 9%; HT1080 IDH1KD tx: 5%; TDP1 cell noCPT: 16µM*; TDP1 cell CPT: 8.2µM*; KB-3-1 tox: inconclusive

What do the screens show for `CC1CCCN(c2nc3c(c(=O)n(C)c(=O)n3C)n2CCSc2nc3ccccc3s2)C1` (configuration not stated)?
KB-V1 MDR tox: 10µM*; HT1080-NT tox: -4%; HT1080 IDH1KD tx: -10%; TDP1 cell noCPT: 18µM*; TDP1 cell CPT: 16µM*; KB-3-1 tox: inconclusive

How did Cc1ccc(S(=O)(=O)N2CCOC2CNC(=O)C(=O)NCc2ccc3c(c2)OCO3)cc1 (configuration not stated) do in these assays?
KB-V1 MDR tox: inactive; HT1080-NT tox: -2%; HT1080 IDH1KD tx: -5%; TDP1 cell noCPT: -5%; TDP1 cell CPT: -25%; KB-3-1 tox: inactive

What do the screens show for `Cc1ccc(S(=O)(=O)Nc2c(C)nn(C)c2C)cc1`?
KB-V1 MDR tox: inactive; HT1080-NT tox: 7%; HT1080 IDH1KD tx: -5%; TDP1 cell noCPT: -28%; TDP1 cell CPT: -16%; KB-3-1 tox: inactive

Results for Cc1ccc(C(=O)Nc2c(-c3ccccc3)nc3ccccn23)cc1C ?
KB-V1 MDR tox: inactive; TDP1 cell noCPT: inconclusive; TDP1 cell CPT: -6%; KB-3-1 tox: inactive

What do the screens show for `CCCCn1c(=N)n(CC(O)COc2ccc(C)cc2)c2ccccc21` (configuration not stated)?
KB-V1 MDR tox: inconclusive; HT1080-NT tox: inconclusive; HT1080 IDH1KD tx: 11µM*; TDP1 cell noCPT: 4.1µM*; TDP1 cell CPT: 6.5µM*; KB-3-1 tox: 18µM*

What do the screens show for `COc1ccc(CNc2nc(SCc3ccccc3Cl)nc3ccccc23)cc1`?
TDP1 cell noCPT: 16µM*; TDP1 cell CPT: inconclusive

Results for COc1ccc(C(=O)Nc2ccccc2-c2nc3ccccc3s2)cc1OC ?
KB-V1 MDR tox: inactive; TDP1 cell noCPT: inconclusive; TDP1 cell CPT: inconclusive; KB-3-1 tox: inactive

How did CCCCc1ccc(S(=O)(=O)NC(=O)C2(C)CCN2C(=O)C/C=C/c2ccccc2)cc1 (configuration not stated) do in these assays?
KB-V1 MDR tox: inactive; HT1080-NT tox: 3%; HT1080 IDH1KD tx: -2%; TDP1 cell noCPT: inconclusive; TDP1 cell CPT: inconclusive; KB-3-1 tox: inactive
